Sampled rows, rich in hits. Any-hit rate of the full collection: about 2.5%.
iPSC survival up – hiPSC single-cell survival enhancement | ATPlite luminescence; 100% = ROCK inhibitor wells, 0% = DMSO | AID 602274 | actives 0.044% (n = 360,000) | survival enhancement, % at 20 µM; in the data active = survival enhancement above about 18%;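 note: cells exposed to compounds for 16 hours before the ATP read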
H9c2 TAG inh – triacylglycerol accumulation inhibition; H9c2 cells, Nile Red lipid (TAG) fluorescence; cells loaded with 200 µM oleic acid; inhibition, % at 12.5 µM; actives 0.66% (n = 230,000);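 active = pattern-corrected inhibition of lipid staining of at least 50% with the nuclear-stain viability signal not falling by more than 50%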
H9c2 protect – modulators protecting cardiomyocytes from myocardial damage | H9c2 cardiomyocytes, H2O2 injury protection, ATPLite, 2 h | protection from H2O2 cell death, % at 20 µM | actives 0.63% (n = 360,000) | AID 588492;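 active = compounds giving at least 50% protection of heart cells from peroxide-induced death in the single-dose screen, raw or plate-pattern-corrected value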
CRFR2-BP antag – CRF-BP/CRF-R2 complex antagonism. HEK293 CRF-R2/CRF-BP, CRF-induced calcium fluorescence. inhibition, % at 11.8 µM. actives 0.59% (n = 350,000). AID 588475;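 active = inhibition of the ligand-induced calcium signal above about 50% at the single tested concentration, limit read from the data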
SKN-1 block – C. elegans SKN-1 inhibition | C. elegans VP596 Pgst-4::GFP/RFP ratio, acrylamide-induced, 24 h | inhibition, % at 21.8 µM | actives 0.49% (n = 360,000);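 active = interference check ratio from 0.5 to 1.5 plus GFP to RFP signal ratio inhibition reaching or exceeding a fixed threshold, cut at about 30% in these data, passing the limit was not always enough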
CRFR2-BP ag – CRF-BP/CRF-R2 complex agonism; HEK293 CRF-R2/CRF-BP, calcium dye fluorescence (FLIPR); percent of saturating CRF peptide response; activation, % at 13.2 µM; actives 0.46% (n = 350,000); AID 588473;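 active = activation of at least 50%, plus an integration ratio under a set limit after plate pattern correction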
Each line names hits and unclear results; the compound was inactive in the other large screens.

COc1ccc(C(=O)Nc2ccc3nc4n(c(=O)c3c2)CCCCC4)cc1OC	CRFR2-BP antag 61.9
Oc1ccc(-c2csc(Nc3ccccn3)n2)c(O)c1	none (no result: H9c2 TAG inh)
CCCn1c(COc2ccccc2)nc2ccccc21	none
C=CCC1(NC(C)c2ccccc2)CCCCC1 (stereo unspecified)	none (no result: H9c2 TAG inh)
COc1ccc(/C=N/NC(=O)c2nc(-c3ccccc3)cc(-c3ccccc3)n2)cc1OC	none (no result: H9c2 TAG inh)
Cn1c(SCC(=O)N/N=C/c2cc([N+](=O)[O-])ccc2O)nnc1-c1ccccc1	CRFR2-BP ag 62
CCCCCn1c(SCCN2CCOCC2)nc2c1c(=O)[nH]c(=O)n2C	none
FC(F)(F)c1nnc2ccc(NCc3ccccc3)nn12	none
Fc1ccc(Cn2nnc(-c3ccc(CN4CCOCC4)cc3)n2)cc1	SKN-1 block 36
COc1ccc(NC(=O)N(C)[C@H]2C[C@H]3c4[nH]c5ccc(-c6ccc(OC)cc6)cc5c4CCN3C[C@H]2[C@H](C)O)cc1	none
COC(=O)c1c(NC(=O)c2ccco2)sc2c1CCC2	SKN-1 block 40
C=CCOC(=O)C1=C(C)NC2(O)c3ccccc3C(=O)C12O (stereo unspecified)	CRFR2-BP antag 69
O=[N+]([O-])/C(C(Cl)=C(Cl)Cl)=C(/NC1CC1)Sc1ccccc1	CRFR2-BP antag 55.5
Cc1nn(-c2ccccc2)c(N2CCCC2)c1/C=N/Nc1ccc(S(N)(=O)=O)cc1[N+](=O)[O-]	CRFR2-BP antag 60 (no result: H9c2 TAG inh)
CCCN1C(=O)/C(=C\C=C2/Sc3ccccc3N2CCO)SC1=S	none
CCc1nnc(NS(=O)(=O)c2ccc(N=Cc3c(C)[nH]n(-c4cccc(Cl)c4)c3=O)cc2)s1	CRFR2-BP antag 51 (no result: H9c2 TAG inh)
COC(=O)C1=C(C)NC(C)=C(C(=O)OC)C1c1ccc(C)o1	none
CCn1c(COc2ccccc2C)nc2ccccc21	CRFR2-BP ag 73.3
Cc1cnc(NC(=O)CSc2ncc(-c3ccccc3)n2Cc2ccco2)s1	CRFR2-BP ag 60.1
Cc1ccc2nc(CC(O)(c3ccccc3)c3ccccc3)ccc2c1	none
Clc1ccc2nc3c4ccccc4cnn3c2c1	none
CCOC(COC(=O)c1ccccc1C(=O)O)c1ccccc1 (stereo unspecified)	none
COc1ccc(NC(=O)Nc2nnc(C(C)(C)C)s2)cc1	CRFR2-BP antag 58
CCOC(=O)C1CCN(c2cc3c(cc2NC(=O)c2ccccc2Br)n(C)c(=O)n3C)CC1	H9c2 protect 51.9 (no result: H9c2 TAG inh)
CCOC(=O)c1sc(NC(=O)CN(CC(C)C)CC(C)C)c(C(=O)OCC)c1C	CRFR2-BP antag 74 (no result: H9c2 TAG inh)
Nc1nc(-c2c[nH]c3ccccc23)cs1	H9c2 protect 49
Cn1c(/C=N/Nc2nc3ccccc3[nH]2)nc2ccccc21	none (no result: H9c2 TAG inh)
Cc1ccc(C(=O)OCC(=O)c2ccc(Br)cc2)cc1S(=O)(=O)N1CCOCC1	none
COc1ccc(NC(=O)NC(C)(C(F)(F)F)C(F)(F)F)cc1	none
C[C@@H]1CN([C@H](C)CO)C(=O)c2cc(NC(=O)Nc3ccc(C(F)(F)F)cc3)ccc2O[C@H]1CN(C)S(=O)(=O)c1cccs1	none
COc1ccc(CN2CCSCC2)cc1C	CRFR2-BP ag 69.3 (no result: H9c2 TAG inh)
CN(c1ccccc1)c1ccc(/C=C/[N+](=O)[O-])cc1	CRFR2-BP ag 75.5 (no result: H9c2 TAG inh)
Oc1oc(-c2ccccc2)nc1C=Nc1ccccc1	none (no result: H9c2 TAG inh)
Cc1cc(NC(=O)Cc2ccsc2)ccc1Br	SKN-1 block 63 (no result: H9c2 TAG inh)
Cc1csc(=O)n1CC(=O)OCC(=O)NCc1ccc(F)cc1	none
COCCn1c(=N)c(C(=O)NCc2ccco2)cc2c(=O)n3cc(C)ccc3nc21	CRFR2-BP antag 84
Cc1ncn(C23CC4CC(CC(C4)C2)C3)n1	CRFR2-BP antag 58 (no result: H9c2 TAG inh)
CCn1c(=N)n(CC(=O)c2ccc(Br)s2)c2ccccc21	none
CC(=O)NC(C)C(=O)OCC(=O)c1ccc(-c2ccccc2)cc1 (stereo unspecified)	none
CC(=O)Oc1ccc2ccc3ccc(C(C)=O)cc3c2c1	none
O=C(N/N=C/c1ccccn1)c1cc(-c2ccncc2)nc2ccccc12	H9c2 protect 77
COc1ccc(NC2CC(=O)N(CCc3ccccc3)C2=O)cc1 (stereo unspecified)	SKN-1 block 37.8
C[C@@H]1CCCCCCCCC(=O)OCCN[C@H](C)CCCCCCCCC(=O)OCCN[C@H](C)CCCCCCCCC(=O)OCCN1	none (no result: H9c2 TAG inh)
COc1ccc(CC(=O)N/N=C(\C)c2ccc(Br)s2)cc1	CRFR2-BP antag 82.8
Cc1ccc(NCc2nnc(SCC(=O)c3ccccc3)n2Cc2ccco2)c(C)c1	none
Fc1ccc(-c2csc(Nc3ccccn3)n2)cc1	SKN-1 block 75 (no result: H9c2 TAG inh)
CCOc1ccc(NC(=S)Nc2ccc(OC)cc2)cc1	none
COc1cc(C(=O)Nc2sc3c(c2C(=O)NCc2ccco2)CCCC3)cc(OC)c1OC	none
CCCCOCCCNC(=O)C[C@@H]1C[C@@]2(C(=O)OCC)CCC=C2N(CCC2=CCCCC2)C1=O	none (no result: H9c2 TAG inh, H9c2 protect, CRFR2-BP antag, CRFR2-BP ag)
COc1ccc(CC(=O)Nc2ccc(-c3nc4cc(C)ccc4o3)c(O)c2)cc1OC	SKN-1 block 35
Cc1ccc(CSc2nc3ccccc3c(=O)n2Cc2ccco2)cc1	SKN-1 block 38
Cc1cnc(NC(=O)CSc2nc3ccccc3c(=O)[nH]2)s1	H9c2 protect 58.6
CCOC(=O)C(C)/C(C)=N/NC(=O)c1cc2ccccc2cc1O (stereo unspecified)	H9c2 protect 60.6
Cc1csc(NC(=O)/C=C/c2ccco2)n1	none (no result: H9c2 TAG inh)
CCC1CCCCN1CCN1C(=O)C2C(C(=O)Nc3cccc(OC)c3)C3C=CC2(O3)C1C(=O)NC1CCCCC1 (stereo unspecified)	none (no result: H9c2 TAG inh)
COc1ccc(Cl)cc1CC1(C)C(=O)Nc2c(Cl)cccc21 (stereo unspecified)	none (no result: CRFR2-BP antag, CRFR2-BP ag)
Cc1cccc(N2CCN(S(=O)(=O)c3ccc4c(c3)C(C)(C)C(=O)N4C)CC2)c1C	none
CCCCc1nnc2c(N(C)S(=O)(=O)c3ccccc3)nc3ccccc3n12	CRFR2-BP antag 59
OC(c1ccc(F)cc1)c1nc(-c2ccncc2)cs1 (stereo unspecified)	none (no result: CRFR2-BP antag, CRFR2-BP ag)
C/C(=N\NC(=O)c1cccnc1)c1ccc(OC2OCCOC2Oc2ccc(/C(C)=N/NC(=O)c3cccnc3)cc2)cc1 (stereo unspecified)	H9c2 protect 53 (no result: H9c2 TAG inh)
CCCS(=O)(=O)NC(=O)C1(C)CCN(C(=O)c2cccc(C)c2C)C1 (stereo unspecified)	SKN-1 block 35 (no result: CRFR2-BP antag, CRFR2-BP ag)

Source: PubChem BioAssay (Sanford-Burnham Center for Chemical Genomics)
